SMILES strings stand for the structures. Results filed as inconclusive are left out. A number with no mark means an inactive call. The call rests on the fitted dose curve; in most records, active means well fitted inhibition curve with a large enough effect; inconclusive means small, poorly fitted or top-dose-only effect; inactive means no such curve, though single readings can be large or run the other way.
On the % scale 0 is the no-effect control and ±100 the full control effect.

The test relates to Zika virus NS2B-NS3 protease (unlinked complex). Nature of the test: Primary screen GU Rhodamine qHTS for Zika virus inhibitors: Unlinked NS2B-NS3 protease assay (AID 1347159). Further: nearly all actives have a fitted effect of over 60% in size. Conditions: Recombinant ZIKV NS2B-NS3 protease, Rhodamine110 substrate fluorescence; series mostly up to 107 µM; activity change, negative = inhibition: at the top concentration. The gist of the method: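 Enzyme 25 nM in Tris-HCl pH 8.0 + 0.01% Tween 20; compounds up to 114 microM, 15 min RT dark; + Rhod110 substrate 1.5 microM; read t0 and 15 min; delta fluorescence → % inhibition → 4-parameter Hill fit.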
(In qHTS, concentration-response curves come from the screen itself.)
`OCCc1ccc(O[C@@H]2O[C@H](CO)[C@@H](O)[C@H](O)[C@H]2O)cc1`: the “activity change, negative = inhibition” value is 0.955%.

As for `COc1ccc(N(C)c2nc(C)nc3ccccc23)cc1`, the “activity change, negative = inhibition” value is 14.2%.

As for `Cc1nc(C)c(-c2ccc(C3CCC(CC(=O)O)CC3)cc2)nc1C(N)=O` (configuration not stated), the “activity change, negative = inhibition” value was 11.2%.

`CC(=O)C1=C(C)N(c2cccc(C(F)(F)F)c2)C(=O)N[C@H]1c1ccc(C#N)nc1`: the “activity change, negative = inhibition” value was 0% [at 32.5 µM].

Take `O=C(NCc1ccc(S(=O)(=O)c2cc(F)cc(F)c2)cc1)c1ccc2nccn2c1`: the “activity change, negative = inhibition” value is 28.5%.

On to `COc1ccc(-c2nc(-c3ccc(-c4cccc(Cl)c4)o3)[nH]c2-c2ccc(OC)cc2)cc1`, for which the “activity change, negative = inhibition” value was 8.88%.

Turning to `C=CC(C)(C)c1[nH]c2cc3c(cc2c1CC1NC(=O)C2=CCCN2C1=O)C=CC(C)(C)O3` (configuration not stated), the “activity change, negative = inhibition” value is -2.54% [at 57.1 µM].

On to `COc1cc(C2Oc3c(OC)cc(CCCO)cc3C2CO)ccc1O[C@H]1O[C@H](C)[C@@H](O)[C@H](O)[C@@H]1O` (some centres not stated), for which the “activity change, negative = inhibition” value was -6.75% [at 57.1 µM].

Regarding `CC(C)c1nc(-c2ccc(NC(=O)Nc3cccc(C(F)(F)F)c3)c3ccccc23)c2c(N)nccn12`, the “activity change, negative = inhibition” value was -9.75%.

With `CCOCc1nc2c(N)nc3ccccc3c2n1CC(C)(C)O`, the “activity change, negative = inhibition” value was -0.546%.

With `CC1=C(COC2OC(CO)C(O)C(O)C2O)C(C(CO)C(=O)O)CC1` (configuration not stated), the “activity change, negative = inhibition” value was 8.75%.

As to `C=C(C(=O)OC)C1C(O)CC2(C)C(O)CCC(=O)C2C1O` (configuration not stated), the “activity change, negative = inhibition” value was 2.18%.

As to `CC(=O)C=C=C1C(C)(C)CC(O[C@@H]2O[C@H](CO)[C@@H](O)[C@H](O)[C@H]2O)CC1(C)O` (some centres not stated), the “activity change, negative = inhibition” value was 4.41%.

For the compound `CC(C(O)/C=C/C(C)(C)O)C1CCC2(C)C3C(=O)C=C4C(CCC(O)C4(C)C)C3(C)CCC12C` (configuration not stated), the “activity change, negative = inhibition” value was -8.3% [at 57.1 µM].

Take `CC(C)(O[C@@H]1O[C@H](CO)[C@@H](O)[C@H](O)[C@H]1O)C(OC(=O)/C=C\c1ccc(O)cc1)C(=O)OCc1ccc(O[C@@H]2O[C@H](CO)[C@@H](O)[C@H](O)[C@H]2O)cc1` (some centres not stated): the “activity change, negative = inhibition” value was 6.11% [at 32.5 µM].

For the compound `CCN1CCN(Cc2ccc(NC(=O)c3ccc(C)c(NC(=O)c4cncc(-c5cccs5)c4)c3)cc2C(F)(F)F)CC1`, the “activity change, negative = inhibition” value is 206%.

With `COc1cc2c(cc1OC)N1C(=O)C[C@]34C=CCN5CC[C@@H]2[C@@H](CC3)[C@]514`, the “activity change, negative = inhibition” value was -21.2%.

For the compound `NC1CCC(Nc2cc(-c3cccc(NCc4cccc(F)c4)n3)c(Cl)cn2)CC1` (configuration not stated), the “activity change, negative = inhibition” value was 287%.

Consider `CO/N=C(/C(=O)N[C@@H]1C(=O)N2C(C(=O)O)=C(Cn3ccc(=N)n3CCO)CS[C@H]12)c1csc(N)n1`, for which the “activity change, negative = inhibition” value was 27.8%.

Take `C=C1C(=O)O[C@H]2[C@H]1CC/C(C)=C/CC[C@@]1(C)O[C@@H]21`: the “activity change, negative = inhibition” value is 16%.

On to `CC[C@H](NC(=O)[C@H](CS(=O)(=O)CC1CC1)N[C@@H](c1ccc(F)cc1)C(F)(F)F)C(=O)C(=O)NC1CC1`, for which the “activity change, negative = inhibition” value was 0%.

With `C[C@@H]1O[C@@H](O[C@H]2[C@H](O[C@H]3[C@H](O[C@H]4CC[C@@]5(C)C(CC[C@]6(C)C5CC=C5[C@@H]7CC(C)(C)CC[C@]7(C(=O)O[C@@H]7O[C@H](CO)[C@@H](O[C@@H]8O[C@@H](C)[C@H](O)[C@@H](O)[C@H]8O)[C@H](O)[C@H]7O)CC[C@]56C)C4(C)C)OC[C@H](O)[C@@H]3O)O[C@H](CO)[C@@H](O)[C@@H]2O)[C@H](O)[C@H](O)[C@H]1O` (some centres not stated), the activity change, negative = inhibition is 6.71% [at 19.1 µM].

Take `C[C@@H]1C(=O)O[C@H](C)[C@H]1CC(=O)[C@](C)(O)[C@H]1CC[C@@]2(O)C3=CC(=O)[C@@H]4C[C@@H](O)[C@@H](O)C[C@]4(C)C3CC[C@]12C` (some centres not stated): the “activity change, negative = inhibition” value is 5.44% [at 57.1 µM].

As to `C[C@@H]1O[C@@H](O[C@@H]2[C@@H](O[C@@H]3O[C@@H](C)[C@H](O[C@@H]4OC[C@H](O)[C@H](O[C@@H]5OC[C@@H](O)[C@H](O)[C@H]5O)[C@H]4O)[C@@H](O[C@@H]4OC[C@](O)(CO)[C@H]4O)[C@H]3O)[C@H](OC(=O)[C@]34CCC(C)(C)C[C@H]3C3=CCC5[C@@]6(C)C[C@H](O)[C@H](O[C@@H]7O[C@H](CO[C@@H]8OC[C@H](O)[C@H](O)[C@H]8O)[C@@H](O)[C@H](O)[C@H]7O)C(C)(C)C6CC[C@@]5(C)[C@]3(C)C[C@H]4O)OC[C@H]2O)[C@H](O)[C@H](O)[C@H]1O` (some centres not stated), the activity change, negative = inhibition was 11.8% [at 19.1 µM].

Take `C=C(C(=O)O)C1CC(O)C2(C)CCCC(=C)C2C1` (configuration not stated): the “activity change, negative = inhibition” value is -5.52%.

With `CC1OC(OC2CCC3(C)C(CCC4(C)C3CC=C3C5CC(C)(C)CCC5(C(=O)OC5OC(CO)C(O)C(O)C5O)CCC34C(=O)O)C2(C)C)C(O)C(O)C1O` (configuration not stated), the “activity change, negative = inhibition” value is 18.6% [at 32.5 µM].

Take `CCOCCn1nc(CC)c2nc(N3CCC(C(=O)O)CC3)nc(Nc3cc(C)ccn3)c21`: the “activity change, negative = inhibition” value is -21%.

Values taken from PubChem BioAssay (NCATS).
